The entries come from a sample that favours hits as a whole.
Pf Dd2 growth – Plasmodium falciparum Dd2 growth inhibition. P. falciparum Dd2 growth, SYBR Green, 72 h. Potency, µM (series often up to 28.9 µM), for the others: top-dose activity, negative = inhibition, actives largely listed as inhibitors. 4.3% of 120,000 active; active = well fitted inhibition curve with a large enough effect;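 note: plate controls were DMSO vehicle for no effect and reference drug for full effect; nearly all actives have a fitted effect of over 65% in size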
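Readout: SYBR Green fluorescence, 485 nm excitation, 535 nm emission, after ~16 h lysis at 37C. Before that, Dd2-infected red cells (2.5% hematocrit) grew 72 h with compound, 29 uM top final concentration.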
* hit, by the source's call; [ ] = dose if it differs, or a comment. Potency is the fitted concentration of half-maximal effect.

Screening Cc1[nH]c(=O)[nH]c(=O)c1CC(=O)N[C@@H]1COCC[C@@H]1OCc1ccccc1 returned Pf Dd2 growth 20.1%.
For COc1ccc(-c2nc(-c3c(C)noc3C)cc3c2cc(-c2ccccc2)n3C)cn1 the results were Pf Dd2 growth -26.5%[44.1 µM].
Screening Cc1ccc(-n2nc(C)c3c(C(=O)O)cc(C)nc32)cc1 returned Pf Dd2 growth 5.1%.
COC(=O)c1ccc(NC(=O)CSc2nc3c(c(=O)n(C)c(=O)n3C)n2Cc2ccccc2)cc1 was read as Pf Dd2 growth 25.5%.
Screening COc1ccc(C2NC(=O)NC(C)=C2C(=O)Nc2ccccc2)cc1OC (stereo not drawn) returned Pf Dd2 growth -23.3%.
`CC(NC(=O)CCc1ccccc1)C(=O)N1CCN(c2ccccn2)CC1` (stereo not drawn) gave Pf Dd2 growth -3.5%.
For CCC(=O)N1C[C@@H]2C(=O)N(C)C(=O)[C@@H]2C1 the results were Pf Dd2 growth 29.7%.
For CCc1ccc(NC(=O)Cn2c(C)ccc(NS(=O)(=O)c3ccccc3)c2=O)cc1 the results were Pf Dd2 growth -5.8%.
`CN1c2cc(C(=O)Nc3ccc(C(F)(F)F)cc3)ccc2C(=O)N2CCCCCC21` (stereo not drawn) gave Pf Dd2 growth 11.2µM*.
For COc1ccc(-c2ccc3ncc(Nc4ccc(C(N)=O)cc4)n3n2)cn1 the results were Pf Dd2 growth inactive.
Screening OC1(CNCc2cccnc2-n2cncn2)CCNC1 (stereo not drawn) returned Pf Dd2 growth -8.8%.
Cc1nn(-c2ccccc2)c2nc(C3CC3)cc(C(=O)NCc3ccccc3Cl)c12 was read as Pf Dd2 growth inactive.
COc1ccc2nc([C@H]3CCN(Cc4cccc(C#N)c4)C3)[nH]c2c1 was read as Pf Dd2 growth -2.1%[44.1 µM].
CCC1CN(C(=O)N2CCC(C(=O)NCCC3=CCCCC3)CC2)c2cc(C)ccc2O1 (stereo not drawn) was read as Pf Dd2 growth 12.6µM*.
Screening COc1ccc(NC(=O)c2c(NCc3ccc(OC)c(OC)c3OC)sc3c2CCC3)c(OC)c1 returned Pf Dd2 growth 10µM*.
`O=C(c1ccc(F)c(F)c1)N1CCN(C(=O)c2nnn3c2COC(c2ccccc2)C3)CC1` (stereo not drawn) gave Pf Dd2 growth -23.3%.
`COc1cccc(C(=O)N2CCCC2c2nncn2CCN(C)C)c1C` (stereo not drawn) gave Pf Dd2 growth 5.3%.
COc1ccc(NC(=O)c2ccc3c(c2)OCCN(Cc2ncccn2)C3)cc1F was read as Pf Dd2 growth inactive.
Screening CC(C)NC(=O)c1nc2sccn2c1Br returned Pf Dd2 growth 2.5%[44.1 µM].
CCOc1ccccc1N1CCN(Cc2ccc(=O)n(CC)c2)CC1 was read as Pf Dd2 growth -6.7%.
For CCOC(=O)c1ccc(NC(=O)CN2C(=O)C(C)(C)c3ccccc32)cc1 the results were Pf Dd2 growth 15.3%.
O=C1CO[C@H]2CCN(Cc3ccc4[nH]ccc4c3)CC[C@@H]2N1Cc1ccc(O)cc1 was read as Pf Dd2 growth -14.7%[44.1 µM].
OCCNc1ncnc2ccc(-c3cccc(O)c3)cc12 was read as Pf Dd2 growth 8.91µM*.
`CC(O)c1cc2n(n1)CCN(C(=O)c1cc(=O)n(C)c(=O)n1C)C2` (stereo not drawn) gave Pf Dd2 growth 4.0%.
Screening O=C(NCCCc1nc2ccccc2n1Cc1ccccc1)C1CCCCC1 returned Pf Dd2 growth -5.6%.
`Cc1cc(C)nc(CNC2CCN(c3nc(C)nc4sccc34)CC2)n1` gave Pf Dd2 growth -8.2%.
Screening Cc1cccc(C(=O)N2CCCC(c3noc(COc4ccccc4)n3)C2)c1 (stereo not drawn) returned Pf Dd2 growth 2.3%.
CC(C)CN1C(=O)c2cccn2CC1CNC(=O)Cc1cccc(F)c1 (stereo not drawn) was read as Pf Dd2 growth -14.6%.
Screening COc1cccc(CN2CCCC(Nc3cc(N)ncn3)C2)c1 (stereo not drawn) returned Pf Dd2 growth -19.1%.
For COc1ccc(NC(=O)Cn2cnc3sc(C)c(S(=O)(=O)N4CCN(C)CC4)c3c2=O)cc1Cl the results were Pf Dd2 growth 9.9%.
For NC(=O)c1ccc(-c2nccc(N3CCC(O)CC3)n2)cc1Cl the results were Pf Dd2 growth -10.0%.
CCNC(=O)c1ccc(CC2CCN(C(C)=O)CC2)cc1 was read as Pf Dd2 growth -28.5%.
`CN1C(=O)c2cccn2CC1CNC(=O)c1n[nH]c(=O)c2ccccc12` (stereo not drawn) gave Pf Dd2 growth 16.0%.
Cn1cc(CN2CCN(c3cnccn3)CC2)c(-c2ccc(C3CCCCC3)cc2)n1 was read as Pf Dd2 growth 10µM*.
For CCN(Cc1ccccc1)C(=O)c1sc2nc3n(c(=O)c2c1C)CCCC3 the results were Pf Dd2 growth 235.3%[5.79 µM].
For CCCC(=O)N1CCC2(CC1)C(=O)N(C)c1ccccc12 the results were Pf Dd2 growth 44.4%.
Screening Cn1nc2n(c1=O)CCN(C(=O)NC1CCCCC1)CC2 returned Pf Dd2 growth 4.4%.
Screening Cc1cc(Cl)ccc1-c1cccc(CN)c1 returned Pf Dd2 growth 14.1µM*.
Screening COc1cccc(-c2ncc3c(n2)OCCN(Cc2ccccc2)C3=O)c1 returned Pf Dd2 growth inactive.
Cc1ccc(-c2cc(C(=O)N3CCN(S(=O)(=O)c4ccc(Br)s4)CC3)[nH]n2)c(C)c1 was read as Pf Dd2 growth 12.6µM*.
For CCCCC(=O)N1CC(=O)Nc2ccc(F)cc2C1c1ccc(F)cc1 (stereo not drawn) the results were Pf Dd2 growth 7.94µM*.
CCn1cc(-c2nc3cc(S(=O)(=O)NC(C)C)ccc3n2C(C)C)c(C)n1 was read as Pf Dd2 growth 3.1%.
`COc1ccc(OC)c(NC(=O)Cn2cc(S(=O)(=O)c3ccccc3)c(=O)c3cc(C)ccc32)c1` gave Pf Dd2 growth inactive.
`Cc1ccc(Cl)cc1N1CCN(C(=O)c2cc3c(=O)n(C)c4ccccc4c3s2)CC1` gave Pf Dd2 growth 32.0%[5.79 µM].
N#Cc1cccc(C(=O)Nc2ccc([C@@H](O)[C@H]3COCC(=O)N3Cc3ccc(F)cc3)cc2)c1 was read as Pf Dd2 growth -18.1%.
For CCN1c2cc(C(=O)Nc3ccc(OC(F)(F)F)cc3)ccc2C(=O)N2CCCC21 (stereo not drawn) the results were Pf Dd2 growth -14.7%.
CCS(=O)(=O)Nc1ccc(C2(C(=O)NCc3ccccc3)CCCCC2)cc1 was read as Pf Dd2 growth inactive.
For COc1ccc(CN2CCc3ncc(C(=O)N4CCC(c5ccccc5)CC4)n3CC2)cn1 the results were Pf Dd2 growth inactive.
CC1=C[C@@H](CNC(=O)CC2(CC(=O)O)CCCC2)[C@H](C(C)C)C[C@H]1Cc1nc2ccccc2n1C was read as Pf Dd2 growth inactive.
For Cc1ccc(Nc2nnc(-c3ccc(C)c(S(=O)(=O)N4CCOCC4)c3)c3ccccc23)c(C)c1 the results were Pf Dd2 growth 7.94µM*.
CCC(=O)N1CCc2cc(Br)cc(S(=O)(=O)NCCc3ccccc3Cl)c21 was read as Pf Dd2 growth -21.7%.
Cc1ccc(-n2ncc(C(=O)N3CCC(c4ccccc4)C3)c2C2CCN(C(=O)OC(C)(C)C)CC2)cc1 (stereo not drawn) was read as Pf Dd2 growth 11.2µM*.
COc1ccc(Nc2cc(C(=O)NCCCN3CCN(c4ccccc4F)CC3)c3ccccc3n2)c(OC)c1 was read as Pf Dd2 growth 10µM*.
